Laboratory results reported in PubChem BioAssay (NCI).
Compounds without any hit were thinned out: in the full panel of roughly 83,000, 20% have a hit.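 Single-dose data. Exposure time 48 hours. Values below 10 considered active.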 Calls of active or inactive are those of the source.

Experiments:
Test in all cases: NCI-60 one-dose screen, 48 h (100 = growth as untreated, 0 = no growth, -100 = all killed)
Details in all cases: 10 µM unless noted
HCT-15 colon = system: HCT-15 colon
HT29 colon = system: HT29 colon
SNB-75 CNS = system: SNB-75 CNS
SNB-19 CNS = system: SNB-19 CNS
U251 CNS = system: U251 CNS
PC-3 prostate = system: PC-3 prostate
SK-MEL-5 melanoma = system: SK-MEL-5 melanoma
UACC-62 melanoma = system: UACC-62 melanoma
LOX IMVI melanoma = system: LOX IMVI melanoma
SK-MEL-28 melanoma = system: SK-MEL-28 melanoma
SK-MEL-2 melanoma = system: SK-MEL-2 melanoma
EKVX NSCLC = system: EKVX NSCLC
SN12C renal = system: SN12C renal
UO-31 renal = system: UO-31 renal
TK-10 renal = system: TK-10 renal
ACHN renal = system: ACHN renal
CAKI-1 renal = system: CAKI-1 renal
CCRF-CEM leukemia = system: CCRF-CEM leukemia
MOLT-4 leukemia = system: MOLT-4 leukemia

Measured: growth

FCc1nc2nc(Cl)c(Cl)nc2[nH]1
inactive: HCT-15 colon 103% | HT29 colon 99.4% | SNB-75 CNS 91.2% | SNB-19 CNS 94.9% | U251 CNS 101% | PC-3 prostate 95.2% | SK-MEL-5 melanoma 99.4% | UACC-62 melanoma 94.9% | LOX IMVI melanoma 95.3% | SK-MEL-28 melanoma 105% | SK-MEL-2 melanoma 107% | EKVX NSCLC 103% | SN12C renal 109% | UO-31 renal 94.5% | TK-10 renal 92.7% | ACHN renal 99.5% | CAKI-1 renal 91.6% | CCRF-CEM leukemia 104% | MOLT-4 leukemia 97.8%

CCOC(=O)N1CCN(CCCCl)CC1
inactive: HCT-15 colon 105% | HT29 colon 107% | SNB-75 CNS 102% | SNB-19 CNS 97.6% | U251 CNS 95.6% | PC-3 prostate 102% | SK-MEL-5 melanoma 101% | UACC-62 melanoma 93.5% | LOX IMVI melanoma 99.5% | SK-MEL-28 melanoma 106% | SK-MEL-2 melanoma 103% | EKVX NSCLC 98.2% | SN12C renal 99% | UO-31 renal 89.5% | TK-10 renal 92.1% | ACHN renal 97.4% | CAKI-1 renal 101% | CCRF-CEM leukemia 110% | MOLT-4 leukemia 98.7%

COc1cccc(CNCCN2C(=O)c3ccc4c5c(ccc(c35)C2=O)C(=O)N(CCNCc2cccc(OC)c2)C4=O)c1
inactive: SNB-75 CNS 120% | SNB-19 CNS 84.2% | U251 CNS 76.9% | PC-3 prostate 78.9% | SK-MEL-5 melanoma 58.8% | UACC-62 melanoma 96.8% | LOX IMVI melanoma 59.4% | SK-MEL-28 melanoma 120% | SK-MEL-2 melanoma 90.4% | EKVX NSCLC 121% | SN12C renal 85.7% | UO-31 renal 60.5% | TK-10 renal 99.6% | ACHN renal 76.4% | CAKI-1 renal 95.5% | MOLT-4 leukemia 90.4%
active: HCT-15 colon 9.24% | HT29 colon 2.39% | CCRF-CEM leukemia -0.889%

O=C(Nc1nc(-c2ccccc2Cl)cs1)c1cc(-c2ccccc2)nc2ccc(Cl)cc12
inactive: HCT-15 colon 11.9% | HT29 colon 85.3% | SNB-75 CNS 92.9% | SNB-19 CNS 80.6% | U251 CNS 62.5% | PC-3 prostate 73.2% | SK-MEL-5 melanoma 43.8% | UACC-62 melanoma 41.8% | LOX IMVI melanoma 21.6% | SK-MEL-28 melanoma 70.8% | SK-MEL-2 melanoma 69.9% | EKVX NSCLC 92.2% | SN12C renal 37.9% | UO-31 renal 52.3% | TK-10 renal 88% | ACHN renal 84.9% | CAKI-1 renal 81.5% | CCRF-CEM leukemia 18.8% | MOLT-4 leukemia 25.8%

CCn1ccnc1C(=O)/C=C/c1ccc(CC(=O)Nc2ccc(F)cc2)cc1
active: HT29 colon -27.6% | SNB-75 CNS 6.23% | CCRF-CEM leukemia 7.58%
inactive: HCT-15 colon 13.2% | SNB-19 CNS 14.9% | U251 CNS 10.5% | PC-3 prostate 33% | SK-MEL-5 melanoma 29.3% | UACC-62 melanoma 55.6% | LOX IMVI melanoma 13.9% | SK-MEL-28 melanoma 79.8% | SK-MEL-2 melanoma 97.8% | EKVX NSCLC 55.2% | SN12C renal 26.2% | UO-31 renal 39.8% | TK-10 renal 66.3% | ACHN renal 63.6% | CAKI-1 renal 34.1% | MOLT-4 leukemia 24.2%

O=C(Nc1cccc(C2=NCCN2)c1)c1ccc(OCCCOc2ccc(C(=O)Nc3cccc(C4=NCCN4)c3)cc2)cc1
inactive: HCT-15 colon 90.7% | HT29 colon 12.9% | SNB-19 CNS 14.9% | U251 CNS 24.8% | PC-3 prostate 29.8% | EKVX NSCLC 69.4% | SN12C renal 23.6% | UO-31 renal 85.7% | TK-10 renal 81.5% | ACHN renal 75.3% | CAKI-1 renal 65.1% | CCRF-CEM leukemia 33.5% | MOLT-4 leukemia 25.4%
active: SNB-75 CNS -1.39% | SK-MEL-5 melanoma 2.98% | UACC-62 melanoma -10.5% | LOX IMVI melanoma -33.4% | SK-MEL-28 melanoma -67.4% | SK-MEL-2 melanoma -47.3%

N#CC1=C(N)Oc2c(ccc3ccccc23)C1c1ccc([N+](=O)[O-])cc1 (centres undefined)
inactive: HCT-15 colon 41.5% | HT29 colon 90.3% | SNB-75 CNS 44.8% | SNB-19 CNS 87.8% | U251 CNS 89.8% | PC-3 prostate 65.4% | SK-MEL-5 melanoma 86% | UACC-62 melanoma 65.6% | LOX IMVI melanoma 59.1% | SK-MEL-28 melanoma 89.3% | SK-MEL-2 melanoma 86% | EKVX NSCLC 76.9% | SN12C renal 90.4% | UO-31 renal 54.7% | TK-10 renal 145% | ACHN renal 90.3% | CAKI-1 renal 41.6% | CCRF-CEM leukemia 66.9% | MOLT-4 leukemia 58.6%

N#CSCC1CC(O)(c2ccccc2)C(c2ccccc2)C(c2ccc(F)cc2)O1 (centres undefined)
active: HT29 colon 0.506% | LOX IMVI melanoma -1.61% | SK-MEL-28 melanoma -15.5% | SN12C renal -26.9% | TK-10 renal 0.365% | MOLT-4 leukemia -22%
inactive: HCT-15 colon 42.6% | SNB-75 CNS 62.6% | SNB-19 CNS 76.8% | U251 CNS 32.4% | PC-3 prostate 15.9% | SK-MEL-5 melanoma 57.3% | UACC-62 melanoma 41.2% | SK-MEL-2 melanoma 53.6% | EKVX NSCLC 14% | UO-31 renal 11.2% | ACHN renal 25.2% | CAKI-1 renal 15.2% | CCRF-CEM leukemia 12.2%

CCCCCCCCCCCC(=O)C(CCCCCCCCCC)C(=O)Nc1ccccc1 (centres undefined)
inactive: HCT-15 colon 115% | HT29 colon 94.7% | SNB-75 CNS 101% | SNB-19 CNS 101% | U251 CNS 99.4% | PC-3 prostate 92.6% | SK-MEL-5 melanoma 97.9% | UACC-62 melanoma 91.5% | LOX IMVI melanoma 93.5% | SK-MEL-28 melanoma 108% | SK-MEL-2 melanoma 98.8% | EKVX NSCLC 108% | SN12C renal 98.1% | UO-31 renal 86.1% | TK-10 renal 95.1% | ACHN renal 100% | CAKI-1 renal 97% | CCRF-CEM leukemia 103% | MOLT-4 leukemia 89.3%

O=S(=O)(NCCCNc1nccc(-c2c(-c3cccc(O)c3)nc3occn23)n1)c1ccc(Br)cc1
active: UACC-62 melanoma 8.87%
inactive: HCT-15 colon 102% | HT29 colon 38.9% | SNB-75 CNS 97.4% | SNB-19 CNS 118% | U251 CNS 104% | PC-3 prostate 91.1% | SK-MEL-5 melanoma 47.1% | LOX IMVI melanoma 46.8% | SK-MEL-28 melanoma 35.5% | SK-MEL-2 melanoma 54.3% | EKVX NSCLC 105% | SN12C renal 80.3% | UO-31 renal 90.8% | TK-10 renal 135% | ACHN renal 84.9% | CAKI-1 renal 75.6% | CCRF-CEM leukemia 87.9% | MOLT-4 leukemia 72.9%

O=C(CSc1nc2sc3c(c2c(=O)n1Cc1ccccc1)CCCC3)N1CCN(c2ccccc2)CC1
inactive: HCT-15 colon 94.8% | HT29 colon 90.2% | SNB-75 CNS 79.4% | SNB-19 CNS 110% | U251 CNS 90.8% | PC-3 prostate 83.2% | SK-MEL-5 melanoma 98.5% | UACC-62 melanoma 96% | LOX IMVI melanoma 97% | SK-MEL-28 melanoma 106% | SK-MEL-2 melanoma 106% | EKVX NSCLC 99.6% | SN12C renal 110% | UO-31 renal 76.8% | TK-10 renal 104% | ACHN renal 104% | CAKI-1 renal 92.9% | CCRF-CEM leukemia 97.7% | MOLT-4 leukemia 92.8%

O=C1Nc2cc(-c3ccncc3)ccc2/C1=C/c1ccc[nH]1
inactive: HCT-15 colon 72.3% | HT29 colon 88.8% | SNB-75 CNS 89.3% | SNB-19 CNS 97% | U251 CNS 91.7% | PC-3 prostate 88.1% | SK-MEL-5 melanoma 77.9% | UACC-62 melanoma 111% | LOX IMVI melanoma 98.8% | SK-MEL-28 melanoma 69.6% | SK-MEL-2 melanoma 106% | EKVX NSCLC 46.9% | SN12C renal 99.5% | UO-31 renal 73.7% | TK-10 renal 95.7% | ACHN renal 54% | CAKI-1 renal 87.9% | CCRF-CEM leukemia 104% | MOLT-4 leukemia 96.4%

COc1cc2nc(-c3ccc(C(F)(F)F)cc3)cc(OCCCN3CCC(O)CC3)c2cc1OC
active: HCT-15 colon 9.78% | HT29 colon 9.01% | SNB-75 CNS -7.26% | SK-MEL-5 melanoma -56.3% | UACC-62 melanoma -31.3% | LOX IMVI melanoma -74.4% | CAKI-1 renal -6.95%
inactive: SNB-19 CNS 62% | U251 CNS 46.3% | PC-3 prostate 40.6% | SK-MEL-28 melanoma 62.7% | SK-MEL-2 melanoma 47.6% | EKVX NSCLC 59.8% | SN12C renal 37.4% | UO-31 renal 24.2% | TK-10 renal 85.7% | ACHN renal 31.2% | CCRF-CEM leukemia 34.2% | MOLT-4 leukemia 35.3%

Cc1ccc2nc3c(cc2c1)CSc1nnc(-c2ccc[nH]c2=S)n1N3
inactive: HCT-15 colon 105% | HT29 colon 108% | SNB-75 CNS 91.4% | SNB-19 CNS 90.7% | U251 CNS 112% | PC-3 prostate 95.6% | SK-MEL-5 melanoma 96.4% | UACC-62 melanoma 87% | LOX IMVI melanoma 96.6% | SK-MEL-28 melanoma 103% | SK-MEL-2 melanoma 100% | EKVX NSCLC 102% | SN12C renal 92.8% | UO-31 renal 64.3% | TK-10 renal 105% | ACHN renal 97.4% | CAKI-1 renal 78.7% | CCRF-CEM leukemia 104% | MOLT-4 leukemia 91.9%

c1ccc(-c2nn(-c3ccccc3)[n+](-c3cccc4ccccc34)n2)cc1
active: PC-3 prostate 6.61% | SK-MEL-5 melanoma -30.2% | UACC-62 melanoma -2.14% | SK-MEL-2 melanoma -11.3%
inactive: HCT-15 colon 103% | HT29 colon 12.1% | SNB-75 CNS 48.4% | SNB-19 CNS 24.9% | U251 CNS 17.7% | LOX IMVI melanoma 12.7% | SK-MEL-28 melanoma 41.2% | EKVX NSCLC 11.8% | SN12C renal 32.7% | UO-31 renal 69.1% | TK-10 renal 40.4% | ACHN renal 72.2% | CAKI-1 renal 90.3% | CCRF-CEM leukemia 18.7% | MOLT-4 leukemia 18.9%

O=S(=O)(NCCCNc1nccc(-c2c(-c3cccc(O)c3)nc3occn23)n1)c1ccc(F)cc1
inactive: HCT-15 colon 90.2% | HT29 colon 36.3% | SNB-75 CNS 104% | SNB-19 CNS 113% | U251 CNS 95.3% | PC-3 prostate 81.4% | SK-MEL-5 melanoma 35.7% | LOX IMVI melanoma 44.4% | SK-MEL-28 melanoma 33.7% | SK-MEL-2 melanoma 50.6% | EKVX NSCLC 101% | SN12C renal 74.9% | UO-31 renal 92.1% | TK-10 renal 116% | ACHN renal 79.1% | CAKI-1 renal 72.2% | CCRF-CEM leukemia 89% | MOLT-4 leukemia 70%
active: UACC-62 melanoma -1.99%
